# High-throughput results deposited in PubChem BioAssay by National Center for Advancing Translational Sciences (NCATS).
# BAZ2B block: BAZ2B (human) inhibition | Q9UIF8 | AlphaScreen BAZ2B-H3K14Ac peptide displacement | Potency, µM (titrated, usually from 114 µM), without a hit: at the highest dose activity change, negative = inhibition, usual class: inhibitors | actives 4.4% (n = 360,000); further: on the % scale 0 is the no-effect control and ±100 the full control effect; nearly all actives have a fitted effect of over 60% in size
#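 AlphaScreen luminescence quantifies BAZ2B engagement of H3K14Ac peptide; the protein and biotinylated peptide are both at 50 nM final, buffer PBS pH 7.4 with 0.01% Tween-20, all steps at room temperature.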
# G9a block: G9a (human) methyltransferase inhibition. Q96KQ7. actives 8.8% (n = 350,000). Potency, µM (highest dose often 102 µM), for the others: at the top dose activity, negative = inhibition, actives largely listed as inhibitors. G9a H3K9 monomethylation, AlphaScreen, 2 h; further: on the % scale 0 is the no-effect control and ±100 the full control effect; nearly all actives have a fitted effect of over 75% in size
#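 G9a (20 nM) preincubated 15 min RT with compounds, then 500 nM biotinylated H3K9 peptide and 20 uM SAM added; 2 h RT reaction. Monomethyl-H3K9 product detected by AlphaScreen with anti-H3K9me1 antibody, streptavidin donor and anti-rabbit IgG acceptor beads.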
# JMJD2A Tudor inh: inhibitors of human JMJD2A Tudor domain; O75164; AlphaScreen JMJD2A-Tudor / H3K4me3 peptide binding; Potency, µM (top dose mostly 114 µM), without a hit: top-dose activity change, negative = inhibition, usual class: inhibitors; actives 4.4% (n = 390,000); AID 504339; further: on the % scale 0 is the no-effect control and ±100 the full control effect; nearly all actives have a fitted effect of over 50% in size
# L3MBTL1 inh: L3MBTL1 (human) inhibition. AlphaScreen L3MBTL1–H3K9me1 peptide binding. actives 0.66% (n = 230,000). Potency, µM (series often up to 57.1 µM), inactives show at the highest dose activity, negative = inhibition, actives largely listed as inhibitors. AID 485360; further: on the % scale 0 is the no-effect control and ±100 the full control effect; nearly all actives have a fitted effect of over 60% in size
# Target sequence (Q9Y468 whole entry, looked up): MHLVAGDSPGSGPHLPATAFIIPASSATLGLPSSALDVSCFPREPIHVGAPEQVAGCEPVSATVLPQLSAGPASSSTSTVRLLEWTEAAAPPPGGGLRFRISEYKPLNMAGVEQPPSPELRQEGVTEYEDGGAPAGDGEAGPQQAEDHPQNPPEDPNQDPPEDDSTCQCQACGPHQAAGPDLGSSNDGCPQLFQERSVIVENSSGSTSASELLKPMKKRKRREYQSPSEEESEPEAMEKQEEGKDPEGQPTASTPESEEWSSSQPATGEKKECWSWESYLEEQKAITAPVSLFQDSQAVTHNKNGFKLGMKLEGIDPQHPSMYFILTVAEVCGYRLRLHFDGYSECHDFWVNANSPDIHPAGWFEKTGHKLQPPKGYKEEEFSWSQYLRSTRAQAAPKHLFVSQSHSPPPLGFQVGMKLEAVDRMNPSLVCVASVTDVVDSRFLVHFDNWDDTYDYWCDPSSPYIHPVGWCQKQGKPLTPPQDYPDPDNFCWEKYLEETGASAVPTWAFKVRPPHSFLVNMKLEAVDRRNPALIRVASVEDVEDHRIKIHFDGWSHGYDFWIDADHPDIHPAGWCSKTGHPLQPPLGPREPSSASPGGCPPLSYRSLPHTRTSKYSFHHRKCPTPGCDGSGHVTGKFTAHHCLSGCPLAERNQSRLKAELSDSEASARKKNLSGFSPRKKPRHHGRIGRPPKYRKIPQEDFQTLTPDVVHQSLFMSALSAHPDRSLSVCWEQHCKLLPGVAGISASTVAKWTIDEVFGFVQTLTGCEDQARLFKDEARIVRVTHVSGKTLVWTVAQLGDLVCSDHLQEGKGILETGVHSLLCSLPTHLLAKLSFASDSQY
#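 First, the protein-peptide complex forms for 30 min at room temperature (L3MBTL1 50 nM, biotinylated H3K9me1 peptide 75 nM). Next, compounds are pin-transferred and incubated 30 min. Finally, AlphaScreen beads are added and read after 30 min.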
# HP1b binding inh: blocks HP1-beta chromodomain binding to methylated histone tails | P83916 | AlphaScreen HP1-beta / biotin-H3K9me3 peptide binding | Potency, µM (series often up to 114 µM), for the others: at the highest dose activity change, negative = inhibition, hits mostly inhibitors | actives 0.56% (n = 390,000) | AID 540317; further: nearly all actives have a fitted effect of over 70% in size
#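 HP1-beta protein (50 nM final) preincubated 30 min at room temperature with biotinylated H3(1-18)K9me3 peptide (50 nM) in PBS pH 7.4, 0.01% Tween-20, then compound added for 30 min. AlphaScreen streptavidin donor/nickel chelate acceptor beads (10 ug/mL final), 30 min dark, luminescence read.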
# An asterisk follows results filed as active; ? = inconclusive; nt = no result shown; [ ] = another dose, or the depositor's remark. Rows were chosen to be rich in hits. Some 11% of all compounds tested hit in one or more screens of this group. The call rests on the fitted dose curve; in most records, active means well fitted inhibition curve with a large enough effect; inconclusive means small, poorly fitted or top-dose-only effect; inactive means no such curve, though single readings can be large or run the other way. Potency means the concentration at half of the fitted maximal effect.
SMILES,BAZ2B block,G9a block,JMJD2A Tudor inh,L3MBTL1 inh,HP1b binding inh
CCOc1ccc(CCNC(=O)c2cc(C)nc3c2c(C)nn3-c2cccc(F)c2)cc1,15%[57.1 µM],-1%[59 µM],-3%,nt,8%
Cc1cccc(NC(=O)Cn2c(=O)n(CCCS(=O)(=O)C3CCCCC3)c(=O)c3ccccc32)c1,-20%,9%[59 µM],-9%,nt,15%
CC1C(=O)N2CCCc3cc(NS(=O)(=O)c4ccc(F)cc4)cc1c32 (stereo unspecified),-2%,50µM*,-13%,20%,-13%
COc1ccc(N=Nc2nc3cc(Br)c(Br)cc3n2C)c(OC)c1,35µM*,?,32µM*,?,45µM*
CC(C)c1nn2c(=O)cc(COC(=O)c3ccc(NC(=O)C4CCCCC4)cc3)nc2s1,-5%,18%[59 µM],-13%,nt,37%
COc1ccc(CCNCc2cc(C)n(-c3ccc(OC)cc3)c2C)cc1,28µM*,-11%[2.33 µM],20µM*,nt,?
CCc1ccc(NC(=O)C(=O)NCCc2sc(-c3ccc(OC)c(OC)c3)nc2C)cc1,2%,-1%[59 µM],-1%,nt,28%[57 µM]
NC(=O)c1c(NC(=O)Cn2cnc([N+](=O)[O-])n2)sc2c1CCCC2,-28%,?,-18%,nt,11%[57 µM]
Cc1ccc(S(=O)(=O)N(CC(=O)Nc2cccnc2)c2cc(Cl)ccc2C)cc1,?,-46%[59 µM],-30%,nt,14%
CCOC(=O)CNC1CC(=O)N(c2ccc(Br)cc2)C1=O (stereo unspecified),-13%,10µM*,-10%,nt,47%
CCOc1ccc(C(=O)Nc2cccc(-c3nc4cccnc4s3)c2C)cc1OCC,-13%,?,-18%,nt,33%
CCOc1ccc(N2C(=O)CNC2=S)cc1,-10%,8%,-9%,6%,3%
Clc1ccccc1-c1nn2c(-c3ccccn3)nnc2s1,79µM*,?,?,-1%,?
NCCSSCCN,-12%,22µM*,-6%,nt,13µM*
O=C1/C(=C/Nc2ccc3c(c2)OCO3)CCc2ccccc21,-38%,1.8µM*,-42%,nt,?
CCOCCCNC(=O)CCC(=O)NNc1nc2ccccc2c2nc(C)nn12,?,-29%,-3%,nt,32%
CN(C)S(=O)(=O)c1cccc(NC(=S)N/N=C/C2CC=CCC2)c1 (stereo unspecified),-25%,5.6µM*,13µM*,-1%,38%
CC(C)(C)NC(=O)C[C@H]1C[C@H](C(=O)N2CCOCC2)[C@@]2(C)c3[nH]c4cc(-c5ccco5)ccc4c3CCN2C1=O,nt,nt,?,-4%,0%
CCOC(=O)c1cnc2ccc(OC)cc2c1Nc1ccc(N2CCN(C)CC2)cc1,35µM*,35µM*,32µM*,nt,-32%[57 µM]
CCOc1ccc(-c2nc(SC(C(C)=O)C(=O)N(C)C)c3c(=O)n(C)c(=O)n(C)c3n2)cc1 (stereo unspecified),5%,0%[59 µM],-1%,nt,22%[57 µM]
COc1ccc(S(=O)(=O)NCc2ccncc2)cc1NC(=O)c1ccccc1C,12%,8.9µM*,-23%,2%,3%
COc1cc([N+](=O)[O-])ccc1-c1ccc(C(=O)Nc2ccc(NC(C)=O)cc2)o1,-8%,8.9µM*,-9%,-12%,25%
Cc1ccc2c(c1)NC(=O)C(CC(=O)NCc1ccc(F)cc1)O2 (stereo unspecified),-25%,50µM*,-2%,nt,31%
O=C(CC1OC(=O)c2ccccc21)Nc1cc(Cl)ccc1N1CCCC1 (stereo unspecified),9%,56µM*,-14%,4%,-4%
COc1ccc(CN2CCN(S(=O)(=O)c3ccc(F)cc3)CC2)c(OC)c1OC,?,28µM*,1.4µM*,nt,-49%
SMILES,BAZ2B block,G9a block,JMJD2A Tudor inh,L3MBTL1 inh,HP1b binding inh
Cn1nnnc1Sc1ncnc2scc(-c3ccc4c(=O)ccoc4c3)c12,nt,nt,-14%,nt,nt
O=C(Nc1ccccc1)c1ccc(-n2nncc2-c2ccccc2)cc1,nt,nt,7%[57.1 µM],nt,6%[57 µM]
C=CCn1c(O)c(C=Nc2ccccc2)sc1=S,-18%,50µM*,-12%,2%,35%
O=C1C2C3C=CC(C3)C2C(=O)N1/N=C/c1cn(Cc2ccccc2)c2ccccc12 (stereo unspecified),77%,67%[12.7 µM],-7%,35%,12%
Cc1csc(NC(=O)c2nc3nccc(C)n3n2)n1,-1%,50µM*,?,8%,-4%
COc1cc(/C=C(/C#N)c2nc3ccccc3[nH]2)ccc1OCC(=O)Nc1ccccc1C,-7%,38%[12.7 µM],-19%,0%,23%
CCOc1ccc(S(=O)(=O)N2CCN(C(=O)c3cc(-c4ccccc4)nn3-c3ccccc3)CC2)cc1,-6%,40µM*,-25%,3%,11%
COc1cc(OC)c2c(C)c(CC(=O)NCc3ccccc3OC)c(=O)oc2c1,5%,6%[59 µM],1%,nt,44%
c1ccc(CNc2nc3ccccc3c3nc(-c4ccccc4)nn23)cc1,2%,8%[59 µM],33%,nt,61%
O=C(COC(=O)c1ccc(Cl)nc1)Nc1ccc(S(=O)(=O)N2CCCC2)cc1,9%,45µM*,-10%,-2%,48%
Cc1ccc2[nH]cc(C(=O)CN3CCN(C)CC3)c2c1,6%,nt,-9%,9%,2%
COc1ccc(CN2C(=O)c3ccccc3NC2c2ccc(OC)c(COc3ccc(NC(C)=O)cc3)c2)cc1 (stereo unspecified),nt,nt,-24%,nt,nt
C(=N\Nc1ccccc1)/c1ccc(N2CCOCC2)cc1,-33%[57.1 µM],4µM*,?,-8%,2%
c1ccc(CN2CCC3(CCc4ccccc43)CC2)cc1,nt,4%[59 µM],nt,nt,nt
COc1ccccc1OCC(=O)Nn1c(=S)[nH]c2ncccc2c1=O,1%,1%,-12%,10%,34%
CN(C)c1ccc(C2C3CCCc4ccccc4C3=NN2C)cc1 (stereo unspecified),32µM*,10µM*,25µM*,?,?
O=C1CC(c2ccco2)=Nc2ccccc2N1,-2%,?,-15%,-21%,14%
CCCC(NC(=S)NCC1CCCO1)C12CC3CC(CC(C3)C1)C2 (stereo unspecified),-6%,13µM*,?,nt,13%
S=c1nc(C2CC2)n(-c2ccccc2)[nH]1,-12%,?,2.5µM*,nt,23%
Clc1ccc(CN2CCN(/N=C/c3ccco3)CC2)cc1,?,50µM*,?,nt,?
Cc1coc2c1C(=O)C(=O)c1c-2ccc2c(C)cccc12,35µM*,?,35µM*,nt,?
CCOc1ccc(NC(=O)c2cc(=O)[nH]c3ccccc23)cc1,56µM*,nt,-16%,0%,10%
